Test results as given in ChEMBL document CHEMBL3988442, “University of Dundee, Small-Polar-MMV Screening Library” (2021).
About 420 (0.61%) of roughly 69,000 compounds showed an effect of 50% or more. The sample as a whole holds a higher share of strong results than the screen did.

target: T1, Histidine--tRNA ligase (Leishmania infantum) (UniProt A4I591); assay: Leishmania infantum Histidine tRNA synthetase (LdHisRS); type: functional; design: scale not given: in the data most compounds retested in dose-response had high values; details: 30 µM
T1 sequence (whole entry): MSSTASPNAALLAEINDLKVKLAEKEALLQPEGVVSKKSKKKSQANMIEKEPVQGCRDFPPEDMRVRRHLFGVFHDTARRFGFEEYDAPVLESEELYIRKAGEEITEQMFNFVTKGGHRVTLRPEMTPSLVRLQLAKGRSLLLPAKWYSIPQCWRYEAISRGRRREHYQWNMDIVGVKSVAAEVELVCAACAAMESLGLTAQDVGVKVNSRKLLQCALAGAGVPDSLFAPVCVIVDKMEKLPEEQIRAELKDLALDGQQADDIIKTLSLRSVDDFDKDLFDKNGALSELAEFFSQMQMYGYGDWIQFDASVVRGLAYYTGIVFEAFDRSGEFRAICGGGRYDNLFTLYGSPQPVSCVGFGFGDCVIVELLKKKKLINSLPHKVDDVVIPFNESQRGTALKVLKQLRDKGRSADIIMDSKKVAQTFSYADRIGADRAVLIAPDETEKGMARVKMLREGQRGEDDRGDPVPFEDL

SMILES	Percent Effect
Cn1cc(C(=O)N2CC[C@@H]3[C@@H]2CCN3c2ncc(F)cn2)cn1	14.3%
Cc1ccc(-c2nnc(CN3CCc4nn(C)c(=O)cc4C3)o2)cc1	106%
CCCn1nc2c(cc1=O)CN(CC(=O)Nc1ccncc1)CC2	25%
Cc1ccc(-n2cc(S(=O)(=O)Nc3cccc(C(=O)O)c3C)cn2)cc1	13%
Cc1nnc(NCC(c2cccs2)N2CCCC2)c(C#N)c1C (stereo unspecified)	32.9%
COCc1nc2cc(NCc3ccc(C)o3)ccc2o1	102%
COc1ccc(CN2C[C@@H]3COC[C@@H](N4CCN(C)CC4)[C@@H]3C2)cc1	17%
CN(C)C(=O)[C@H]1C[C@@H]2CCN(C3CCOCC3)C[C@@H]2O1	11.1%
Nc1nc(CC(=O)N2CCCC(CCc3cccc(F)c3)C2)cc(=O)[nH]1 (stereo unspecified)	78.3%
O=C(NCc1ccccn1)[C@]12COC[C@H]1CN(Cc1cccnc1)C2	11.1%
CSc1nc(N)cc(N2C[C@@H]3CC[C@H](C2)N(Cc2cscn2)C3=O)n1	11%
O=C(c1ncccn1)N1C[C@H]2CCC[C@@]2(COCc2cccnc2)C1	-3.92%
O[C@]1(c2ccccn2)CC[C@@H]2CN(Cc3cccc4ncccc34)C[C@@H]21	27.8%
O=C([C@@H]1C[C@@H]2CCN(C3CCOCC3)C[C@@H]2O1)N1CCOCC1	8.33%
COCCC(=O)N1CC[C@@H]2O[C@@H](C)C[C@H]2C1	15.3%
O=C(c1cnccn1)N1C[C@@H]2OCC(=O)N(CC3CCCCC3)[C@@H]2C1	25%
COc1cccc([C@@H]2N[C@H](c3nccs3)Cc3ccsc32)c1OC	9.86%
CCOc1cccc(C2CC(=O)NCc3nc(N4CCCC4)sc32)c1 (stereo unspecified)	24.7%
CN(C)c1nccc(N2CCO[C@H]3CN(Cc4nccn4C)C[C@H]32)n1	3.19%
Cc1noc(C(C)Nc2ccc3oc(C)nc3c2)n1 (stereo unspecified)	106%
Cc1nc2ccc(C(=O)N3CCn4c(C)nnc4C3)cc2nc1C	21%
Cc1ccccc1-c1noc(CN2CCc3nn(C)c(=O)cc3C2)n1	103%
COc1cc(CNCCc2cnn(C)c2)cc2c1OCCO2	24.8%
Clc1cc(NCc2nccs2)nc2[nH]ccc12	22.9%

SMILES	Percent Effect
CCCN(C(=O)c1ccccn1)c1nc2c(s1)CCc1c-2cnn1C	106%
CCCn1nc2c(cc1=O)CN(Cc1ncc(C(C)(C)C)o1)CC2	45.5%
CCCn1nc2c(cc1=O)CN(Cc1nc(-c3ccco3)no1)CC2	5.5%
Cc1ccc(C(=O)N2[C@@H]3CC[C@H]2CN(C)C(=O)C3)c(=O)[nH]1	15.9%
CC(=O)N1CCCCC[C@@H]2[C@@H]1[C@H](c1cccc(F)c1)CN2CCC(N)=O	13%
CCc1ccc(-c2cc(C(F)(F)F)nc(N3CCC(N)CC3)n2)cc1	71%
COc1ccc(CN2C[C@@H]3CN(Cc4ccncc4)C[C@@H]3C2=O)cc1	13.6%
CN1CCN(C(=O)c2cc(-c3ccco3)cs2)CC1	30%
c1cc(-c2ccc3c(c2)CCC32CCN(c3nncs3)CC2)ccn1	66.1%
CCn1nc2c(cc1=O)CN(Cc1cc(C)on1)CC2	21.2%
O=C(NCc1cccs1)[C@H]1CC[C@@H]2[C@@H](CCN2Cc2ccoc2)O1	12.5%
CCc1cc(N2CCC(F)(F)CC2)n2nc(C)c(C)c2n1	61.7%
CN(C)C(=O)CN1C[C@@H]2CC[C@H](C1)N(Cc1ccc3nsnc3c1)C2	11.3%
CCCn1nc2c(cc1=O)CN(CCCN1CCCC1=O)CC2	52.4%
Cc1nnc(NCc2cccnc2N(C)C)c(C#N)c1C	15.4%
CN(CCN1CCOCC1)C(=O)CCCc1ccccc1	11.4%
O=c1[nH]nc(CNCc2ccc(OC34CCCN(CC3)C4)cc2)[nH]1 (stereo unspecified)	17.6%
COc1cccc(CN2CC3(CCNCC3)CCC2=O)c1OC	8.57%
O=C(c1ccncc1)N1C[C@@H]2CC[C@H](C1)N(C(=O)N1CCOCC1)C2	12.6%
CN(C)CCN1CCO[C@@H]2CCN(C(=O)c3cccn3C)CC[C@H]21	52.8%
COc1ccc(CNC(=O)c2ccc(=O)n(C)c2)cc1C	-2.08%
CN(C)C(=O)N1C[C@@H]2CC[C@H](C1)N(Cc1ccc3nsnc3c1)C2	24%
Cc1nccn1-c1ccc(NS(=O)(=O)c2cccnc2)cn1	33.7%
Cc1cc(C(=O)NCC(C)C)c2c(C3CCCN3)noc2n1 (stereo unspecified)	4.14%

SMILES	Percent Effect
O=C(c1ccco1)N1C[C@@H]2OCCN(CCN3CCCC3)[C@@H]2C1	6.01%
CNC(=O)[C@H]1CO[C@H]2CCN(Cc3ccc4ccccc4n3)C[C@H]2C1	10.5%
O=C(c1ccccn1)N1C[C@@H]2CC[C@H](C1)N(C(=O)CCc1ccsc1)C2	10.4%
Cn1nc2c(cc1=O)CN(Cc1nc(C3CC3)no1)CC2	102%
CC(C)c1ccc(C(CN)N2CCc3sccc3C2)cc1 (stereo unspecified)	17.8%
CN1[C@H]2CC[C@@H]1CN(C(=O)c1sccc1S(N)(=O)=O)CC2	-12.7%
Cc1cccc(CN2C(=O)CO[C@@H]3CN(Cc4nccn4C)C[C@H]32)c1	17.3%
CCN1C[C@H]2C3(CCN(S(=O)(=O)CC)CC3)CC[C@@]2(C(=O)N(C)C)C1	7.69%
Cn1cccc(NC(=O)COc2ccc(Br)cc2)c1=O	26.1%
CC(=O)N(Cc1noc(C)n1)C1CCN(Cc2cccc(C#N)c2)C1 (stereo unspecified)	63.2%
O=C(C[C@H]1[C@H]2CN(Cc3ccsc3)C[C@@H]12)N1CCCC1	15.5%
COc1cc(N2C[C@@H]3COC[C@]3(COCc3ccccn3)C2)ncn1	13.8%
O=C(NCC1CCCO1)c1nc2c(s1)CCCN2Cc1ccccc1 (stereo unspecified)	45.8%
Cc1cc(C(=O)N2C[C@H]3CC[C@@H]2CN(Cc2ccccn2)C3)nc(N)n1	-4.84%
COc1cc(N2C[C@H]3CCC[C@@H](CN4CCOCC4)[C@H]3C2)ncn1	17.4%
CC(C)c1nc(CN2CCC(CO)CC2)cs1	13.2%
CC(Cn1cccn1)NC(=O)C1=Cc2ccccc2OC1 (stereo unspecified)	16%
Nc1cc(-c2nccnc2N2CCCC2)c2cc[nH]c2n1	20.2%
CC(C)Oc1ccccc1C1CC(=O)Nc2nc(N3CCOCC3)sc21 (stereo unspecified)	97.5%
O=C1N(c2cccc(F)c2)Cc2nc(=O)n(Cc3ccccc3Cl)n21	12%
NC(=O)c1cnc2n1CCN(C(=O)c1ccc(Cn3cccc3)cc1)C2	63.2%
c1ccc(-n2ncc(CNCC3CCCN3c3cccnn3)n2)cc1 (stereo unspecified)	65.2%
Cc1nn(C)c(C)c1-c1c(-c2ccccc2)ncn1[C@H](CO)C(=O)O	1.57%
